Assay outcomes: PubChem, several laboratories
In the library only some 2.3% were active in any assay of this set; here they are far more common.
IDE cell inh – human IDE inhibitors in live cells, primary screen, fluorescence polarization, HEK cells, FAbetaB substrate; 0.41% of 320,000 active; FAbetaB cleavage; inhibition, % at 5.59 µM; Insulin-degrading enzyme (Homo sapiens), P14735;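 active = percent inhibition above the average of all tested compounds plus 3 SD, set per screening campaign, cut at about 16% in these data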;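 note: IDE supplied by intact live HEK cells; FP after avidin binding of uncleaved biotin substrate so inhibition keeps polarization high; 0% = DMSO wells and 100% = 60 µM reference IDE inhibitor Ii1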
Target sequence (P14735 whole entry, looked up): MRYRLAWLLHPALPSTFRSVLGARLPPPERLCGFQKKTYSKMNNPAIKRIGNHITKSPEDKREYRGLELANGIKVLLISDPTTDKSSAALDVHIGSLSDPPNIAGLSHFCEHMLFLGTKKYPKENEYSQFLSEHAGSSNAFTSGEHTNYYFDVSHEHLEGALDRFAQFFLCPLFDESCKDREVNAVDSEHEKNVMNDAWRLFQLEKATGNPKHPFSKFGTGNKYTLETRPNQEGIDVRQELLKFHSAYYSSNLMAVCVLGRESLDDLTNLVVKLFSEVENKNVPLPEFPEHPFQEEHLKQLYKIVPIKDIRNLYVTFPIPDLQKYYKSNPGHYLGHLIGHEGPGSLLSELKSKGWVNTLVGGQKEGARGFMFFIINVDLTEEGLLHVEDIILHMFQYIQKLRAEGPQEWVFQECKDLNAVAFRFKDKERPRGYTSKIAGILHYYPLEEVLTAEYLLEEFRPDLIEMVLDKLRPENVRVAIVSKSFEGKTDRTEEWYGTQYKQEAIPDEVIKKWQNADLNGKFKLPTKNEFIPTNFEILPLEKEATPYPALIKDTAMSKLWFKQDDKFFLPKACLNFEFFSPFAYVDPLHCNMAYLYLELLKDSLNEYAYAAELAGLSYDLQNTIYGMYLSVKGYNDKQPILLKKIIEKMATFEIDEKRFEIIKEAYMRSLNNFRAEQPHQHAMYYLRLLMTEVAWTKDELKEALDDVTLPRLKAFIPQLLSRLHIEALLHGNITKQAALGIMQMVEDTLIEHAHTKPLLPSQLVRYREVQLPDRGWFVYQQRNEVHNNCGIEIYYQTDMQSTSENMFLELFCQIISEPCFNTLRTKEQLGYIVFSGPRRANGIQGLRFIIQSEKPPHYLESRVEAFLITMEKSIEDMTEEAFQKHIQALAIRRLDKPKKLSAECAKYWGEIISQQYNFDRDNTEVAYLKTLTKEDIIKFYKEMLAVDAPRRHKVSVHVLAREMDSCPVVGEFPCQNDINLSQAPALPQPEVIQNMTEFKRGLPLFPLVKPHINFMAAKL
TPT1 inh – Candida albicans TPT1 enzyme inhibitors, primary screen, biochemical, fluorescence polarization | tRNA 2'-phosphotransferase TPT1 (Candida albicans SC5314) | 0.81% of 300,000 active | inhibition, % at 5 µM | AID 1962, 2009 | recombinant caTPT1, FP RNA substrate dephosphorylation;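 active = inhibition above the mean of all tested compounds plus 3 SD, set per screening campaign, cut at about 24% in these data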;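 note: plate controls were DMSO alone for no effect and ferristatin control at 100 nM for full effect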
IDE act – human IDE activators in live cells, primary screen, fluorescence polarization, HEK cells, FAbeta-B substrate. Insulin-degrading enzyme (Homo sapiens), P14735. FAbeta-B cleavage; 0% vehicle, 100% cell-free pure enzyme wells. activation, % at 5.96 µM. 0.073% of 340,000 active. AID 493087, 2011;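 active = activation above the mean of all tested compounds plus 3 SD, set per screening campaign, cut at about 17% in these data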
Calb FLC – C. albicans growth inhibition with fluconazole, primary screen, CaCi-2 strain, Alamar Blue fluorescence; growth inhibition, % (test concentration not listed); C. albicans CaCi-2 (fluconazole-resistant clinical isolate) + fluconazole, 48 h; 0.57% of 300,000 active; AID 1979, 2009;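 active = growth inhibition above about 58% in most replicates, limit read from the data, passing the limit was not always enough; inconclusive = exactly half the replicates above a set limit; inactive = most replicates below a set limit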;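 note: all wells also contain fluconazole at 8 µg/ml as a sub-toxic cotreatment; 0% = median of DMSO wells and 100% = median of geldanamycin control wells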
Rin1 Abl inh – inhibitors of Rin1-Abl protein binding, primary screen, biochemical, TR-FRET. inhibition, % at 7.35 µM. AID 588664, 2011. 0.4% of 360,000 active. Tyrosine-protein kinase ABL1 (Homo sapiens) + Ras and Rab interactor 1 (Homo sapiens), …; in the data active = inhibition above about 5%, passing the limit was not always enough
Rpn11 inh – Rpn11 (PSMD14) deubiquitinase inhibitors, primary screen, biochemical, fluorescence polarization, uHTS; inhibition, % at 20 µM; 0.59% of 360,000 active; 26S proteasome non-ATPase regulatory subunit 14 (Homo sapiens), O00487; human 26S proteasome, Ub4-pepOG fluorescence polarization; 20S core pre-blocked with epoxomicin;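 active = inhibition at 20 µM, scaled to each plate's controls, above about 33%, limit read from the data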
caTPT1 confirm – Candida albicans TPT1 inhibitors, confirmation, biochemical, fluorescence polarization, triplicate; shares compounds with TPT1 inh; recombinant caTPT1, RNase T1 coupled; inhibition, % at 5 µM; 74% of 2,400 active;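 active = inhibition above the primary screen limit, the mean inhibition of all tested compounds plus 3 SD, cut at about 25% in these data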
RNase T1 inh – RNase T1 inhibitors, counter-screen for TPT1 inhibitor project, biochemical, fluorescence polarization; shares compounds with TPT1 inh; RNase T1 cleavage, 1536-well; inhibition, % at 5 µM; 83% of 2,400 active; AID 2153, 2009;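 active = inhibition above the solvent-only control well mean plus 3 SD, limit set per screening run, cut at about 23% in these data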;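 note: plate controls were DMSO wells with enzyme for no effect and wells without RNase T1 for full effect; inhibitors block cleavage so intact labeled substrate keeps polarization high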
IDE cell inh cf – human IDE inhibitors in live cells, confirmation, fluorescence polarization, HEK cells, FAbetaB substrate; shares compounds with IDE cell inh; FAbetaB cleavage; inhibition, % at 5.59 µM; 51% of 1,200 active;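 active = mean inhibition across triplicate wells above the cutoff set by the earlier primary insulin-degrading enzyme screen, cut at about 16% in these data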;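 note: 0% = DMSO wells and 100% = 60 µM reference IDE inhibitor Ii1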
HEK293 tox – cytotoxicity in HEK cells, cytotoxicity control for IDE inhibitor project, cell-based, luminescence; 28% of 1,200 active; HEK293 cytotoxicity, ATP luminescence; AID 449730, 2010; shares compounds with IDE cell inh; inhibition, % at 5.59 µM; in the data active = inhibition above about 22%;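 note: 0% = vehicle wells and 100% = reference cytotoxic drug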
An asterisk follows results filed as active; ? = inconclusive; · = not tested or not shown.

SMILES	IDE cell inh	TPT1 inh	IDE act	Calb FLC	Rin1 Abl inh	Rpn11 inh	caTPT1 confirm	RNase T1 inh	IDE cell inh cf	HEK293 tox
COC(=O)c1c(-c2ccc(C)cc2)csc1NC(=O)c1c(-c2ccccc2)noc1C	-1	0	·	1	·	·	·	·	·	·
CCOC(=O)/C(=C\C=C1/Sc2cc(OCC)c(OCC)cc2N1CC)C(C)=O	128*	147*	-149	-3	-14	·	123*	123*	41*	35*
CCN(CC)C(=O)Cn1c(C)c(/C=C/c2cc[n+](C)cc2)c2ccccc21	26*	108*	-13	-5	-76	·	108*	107*	24*	13
O=C(CN1C(=O)C2CCCCC2C1=O)Nc1cc(C(F)(F)F)ccc1N1CCCC1 (configuration not stated)	1	-3	-3	-12	1	2	·	·	·	·
Cc1ccsc1C(=O)N1CCC1(C)C(=O)Nc1ccc2c(c1)OCCO2 (configuration not stated)	·	·	·	·	0	1	·	·	·	·
Cc1cc(/C=C2/C(=O)N(C)C(=S)N2C)ccc1N1CCCC1	26*	159*	-45	-8	-3	·	155*	142*	51*	20
CN(C)c1ccc(/C=C2\SC(N3CCCCC3)=NC2=O)cc1	16*	106*	-23	-8	-13	·	116*	116*	27*	13
CN(C)c1ccc2c(c1)OC(N)=C(C#N)C2c1cccc(F)c1 (configuration not stated)	28*	78*	-43	57	-18	·	62*	70*	16*	72*
CCOC(=O)N1CCN(/C=C(\C#N)c2nc3ccccc3s2)CC1	7	75*	2	13	2	·	44*	54*	·	·
CCN1CCC2(CC1)C(C#N)=C(N)Oc1c2sc2nc(C)cc(C)c12	35*	64*	-15	-8	-3	13	16	25*	6	18
O=C(Nc1cccc([N+](=O)[O-])c1)NC1CCCCCCC1	·	·	-3	-30	-1	8	·	·	·	·
N#C/C(C(N)=O)=C1/SC(Cc2ccc(F)cc2)C(=O)N1c1ccccc1 (configuration not stated)	9	28*	-4	-4	-2	21	4	5	·	·
O=C(N/N=C/c1c(O)n(-c2ccc(Cl)cn2)c(=O)c2ccccc12)c1ccncc1	22*	130*	-27	?	-4	·	154*	143*	38*	3
CC(C)(C)C(=O)Nc1ccc(N2CCN(c3ccc(C(F)(F)F)cn3)CC2)nc1	10	0	-9	-2	-1	4	·	·	·	·
C=CCN1C(=O)/C(=C/c2ccc(O)c(OC)c2)S/C1=N/c1nccs1	154*	68*	-142	-5	-1	·	74*	77*	26*	16
CCOC(=O)Cc1csc(NC(=O)c2ccc(C)cc2)n1	-8	-1	-1	-11	1	-6	·	·	·	·
Cc1oc(C)c2c(=O)ccc3c(c12)OC(N)=C(C#N)C3c1ccccc1Cl (configuration not stated)	30*	29*	-76	0	3	·	48*	56*	26*	14
COc1ccc(-c2nsc3c(N4CCN(C(=O)c5ccco5)CC4)ncnc23)cc1	4	-6	-4	21	-1	6	·	·	·	·
CCn1cc(/C=C/c2cc[n+](C)cc2)c2ccccc21	52*	39*	-16	94*	-126	·	43*	50*	83*	79*
C=CCOC(=O)C1=C(C)OC(N)=C(C#N)C1c1ccoc1 (configuration not stated)	45*	62*	-18	?	-5	20	59*	74*	40*	5
S=c1[nH]nc(-c2cc(-c3ccccc3)n[nH]2)n1/N=C/c1ccc(Cl)cc1	12	-1	12	5	-2	4	·	·	·	·
Cc1ccc(CNCCCn2cnc(C(=O)Nc3ccc(C)c(C)c3)n2)o1	·	·	1	·	1	3	·	·	·	·
CCN1CCN(Cc2c(O)ccc3c2O/C(=C\C=C\c2ccccc2OC)C3=O)CC1	32*	53*	-36	-9	-2	·	64*	68*	55*	8
COc1cccc(C2=CC(c3ccc(N(C)C)cc3)n3nnnc3N2)c1 (configuration not stated)	44*	28*	-27	-13	-3	30	11	17	37*	39*
O=c1[nH]c2ccccc2nc1/C=C(\O)c1cccs1	47*	71*	-45	-19	-35	17	117*	114*	75*	14
OCC[n+]1ccc(/C=C/c2c[nH]c3ccccc23)cc1	24*	57*	-29	-2	-107	·	59*	65*	39*	57*
